Assay outcomes from PubChem BioAssay.
MITF TRPM1 inh: reduces MITF-dependent TRPM1 promoter luciferase signal; SK-MEL-5 TRPM1 promoter luciferase, 24 h; 0.83% of 330,000 active; inhibition, % at 12.5 µM;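 active = mean inhibition across replicates of 60% or more, whatever share of single replicates reaches that level; inconclusive = some that reach 60%, reason not given; inactive = mean inhibition across replicates below 60%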
EBV LMP1 NFkB: Epstein-Barr LMP1 NF-kappaB reporter inhibition; LMP1-induced NF-kappaB luciferase reporter cells, luminescence; inhibition, % at 12.5 µM; 0.69% of 350,000 active; AID 504558; in the data active = inhibition above about 41%; inconclusive = no clear call, values can overlap the other calls;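 note: 0% = neutral control wells and 100% = reference inhibitor control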
C2C12 statin: suppressors of simvastatin-induced myotoxicity in C2C12 myotubes; ATP luminescence, 48 h; scaled: DMSO 0, geranylgeraniol control 100; rescue of ATP level, % at 7.49 µM; 0.78% of 330,000 active;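 active = mean ATP rescue above about 67%, or every replicate alone reaching that limit, limit read from the data, passing the limit was not always enough; inconclusive = no clear call, values can overlap the other calls; inactive = mean under the limit and some replicate under it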;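 note: myotubes were challenged with 10 µM simvastatin during compound exposure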
esBAF inh: inhibitors of esBAF chromatin remodeling in mouse ES cells. Bmi1-luciferase knock-in reporter, 24 h; 100% = twice the neutral-well signal. reporter increase, % at 12.5 µM. 2% of 350,000 active. AID 602393; in the data active = activation above about 40%; inconclusive = no clear call, values can overlap the other calls;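 note: 0% = median of the plate's neutral control wells and 100% = double that signal; a rise in the Bmi1 reporter signal indicates esBAF inhibition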
MITF act: MITF TRPM1 promoter activation in melanoma cells; activation, % at 12.5 µM; AID 588334; SK-MEL-5 TRPM1-promoter luciferase, 24 h; % of positive control, neutral wells = 0; 0.75% of 300,000 active;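 active = mean activation of at least 80% with every replicate also reaching 80%; inconclusive = mean reaches 80% but some replicate falls short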;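 note: 0% = neutral control wells and 100% = parthenolide positive control wells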
Wnt act: activators of Wnt/beta-catenin signaling | activation, % at 9.35 µM | 1.2% of 300,000 active | Wnt/beta-catenin reporter cell assay, activator, plate reader; in the data active = activation above about 30%, passing the limit was not always enough; inconclusive = no clear call, values can overlap the other calls;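 note: 0% = neutral control wells and 100% = positive control wells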
Numbers without * were called inactive; ? = inconclusive; . = no result given. In the library only some 4% were active in any assay of this set; here they are far more common.

SMILES | MITF TRPM1 inh | EBV LMP1 NFkB | C2C12 statin | esBAF inh | MITF act | Wnt act
O=C(Nc1cc(Br)ccc1O)c1cc(-c2ccc3c(c2)OCO3)on1 | -39 | 1 | -23 | 46* | 45 | 7
CCc1ccc([C@@H]2C[C@H]3[C@@H](CN2S(=O)(=O)c2ccc(C)cc2)C(=O)C[C@@H](c2ccccc2)N3S(=O)(=O)c2ccc(C)cc2)cc1 | . | 0 | -17 | 2 | . | -1
Clc1ccc(CSc2ccc(-c3ccccn3)nn2)cc1 | -8 | -7 | 61 | 32 | 10 | 27
N#C/C(=C\c1ccc(O)c(O)c1)C(=O)Nc1cccc2ncccc12 | 10 | -4 | . | . | -9 | -4
Cn1c(CSc2nc3ccccc3s2)nc2ccccc21 | -76 | -5 | 18 | 50* | 75 | .
O=C(Nc1ccccc1)OCC1COC(c2ccccc2)(c2ccccc2)O1 (stereo not drawn) | -4 | -3 | 5 | . | 4 | 49*
CC1C(O)=C(c2nc3ccccc3[nH]2)C(=N)N1c1ccccc1 (stereo not drawn) | -17 | -1 | -21 | 48* | 30 | .
COc1ccc(CNC(=O)C2=C(C)C(=O)OC23CCC(C)CC3)cc1 (stereo not drawn) | 1 | -3 | 3 | 5 | -3 | -4
Oc1ccccc1N=Nc1nc(-c2ccccc2)c(-c2ccccc2)[nH]1 | 80* | 84* | -52 | -57 | -80 | .
Cc1ccc(NC(=O)CSc2ccc(-c3ccccn3)nn2)c(C)c1 | 9 | 0 | 9 | -4 | -5 | 0
CC(=O)NC(CSC(CC(=O)c1ccco1)c1ccc(C)cc1)C(=O)O (stereo not drawn) | -36 | -7 | 5 | 43* | 39 | 9
Cc1ccc(NC(=O)CN(C)C(=O)CCOc2cccc(C)c2)cc1 | -4 | 0 | . | . | 6 | 31*
Cc1ccc(F)c(NC(=S)Nc2cccc3ccccc23)c1 | -8 | 6 | 17 | 8 | 8 | 2
O=C(NCc1ccc(F)cc1)[C@H]1[C@H](CO)[C@H]2Cn3c(cccc3=O)[C@H]2N1CCC(F)(F)F | . | . | 6 | -5 | . | .
CC(C)OC(=O)c1ccc2nc3ccccc3nc2c1 | -4 | -21 | -4 | -4 | 6 | 43*
CCCCN(CC)CCNC(=O)c1cc2c(=O)n(CC)c3ccccc3c2s1 | -7 | -39 | 7 | -10 | 9 | 3
Cn1cnc(S(=O)(=O)N2CCCCC2c2cc(C(=O)Nc3ccccc3Cl)no2)c1 (stereo not drawn) | . | . | -14 | 7 | . | 4
Cc1cc(OCC(=O)N(C)Cc2ccccc2)ccc1Br | -37 | -36 | 15 | 43* | 37 | 17
COc1ccc(C(=O)OCCN2C(=O)c3ccccc3C2=O)cc1 | -9 | -8 | 3 | 4 | 11 | .
COc1cccc(OCc2cc(C(=O)N3CCNC(=O)C3Cc3ccccc3)no2)c1 (stereo not drawn) | -58 | -11 | 5 | 51* | 58 | 7
Cc1ccc2nc(C3CCCCC3)c(Cc3cccc(Cl)c3)n2c1 | . | . | -5 | 1 | . | -1
Nc1ccccc1N=Cc1ccc(-c2cccc(Cl)c2)o1 | -51 | -57 | -9 | 98* | 46 | 14
N#CC1=C(N)N2C(=C(C#N)C1c1ccc(Br)cc1)Nc1ccccc12 (stereo not drawn) | . | . | . | . | . | -28
Cc1ccccc1Nc1nnc(SCC(=O)NC(=O)NCc2ccco2)s1 | 13 | 11 | 13 | -1 | -13 | -3
CCCCNc1cc(NC(C)=O)cc2cc(OC)c(OC)cc12 | 3 | 0 | -16 | 47* | -4 | .
SMILES | MITF TRPM1 inh | EBV LMP1 NFkB | C2C12 statin | esBAF inh | MITF act | Wnt act
O=C(Nc1ccc2c(c1)oc1ccccc12)c1ccc(Br)o1 | -74 | -50 | -35 | 83* | 76 | -2
CC(=O)Nc1nnc(SCc2ccc(F)cc2)s1 | -47 | -12 | 13 | 46* | 47 | 17
O=[N+]([O-])c1cc(S(=O)(=O)C(F)(F)F)ccc1Sc1nc2ccccc2s1 | 54 | 6 | 86* | -14 | -54 | .
COc1cccc(/C=C/C(=O)c2c(O)cc(C)oc2=O)c1O | 5 | -3 | -1 | 6 | -7 | 21
Cc1cccc(NC(=O)CNC(=O)COc2ccc(C(=O)c3ccc(F)cc3)cc2)c1C | 14 | 5 | . | . | -15 | 42*
O=C(C[C@H]1C[C@H]2c3cc(NC(=O)C4CCOCC4)ccc3O[C@H]2[C@@H](CO)O1)NC1CCCC1 | . | . | 1 | -2 | . | .
C=CCSc1nncn1/N=C/c1ccc(OC)cc1 | -88 | -45 | . | . | 92* | 27
